Measurements: PubChem BioAssay (Tox21)
Results filed as inconclusive are left out. Where a call stands in place of a potency, no number is given. Activity calls are given as the source filed them. Unless noted, the call rests on the fitted dose curve; in most records, active means well fitted curve in the direction sought with a large enough effect in the repeat runs; inconclusive means weak or mixed curves; inactive means no such curve, though single readings can be large; an effect the other way counts as inactive or inconclusive.

Assays:
[1] = qHTS assay to identify small molecule agonists of the estrogen receptor beta (ER-beta) signaling pathway - cell viability counter screen (AID 1259380); further: nearly all actives have a fitted effect of over 30% in size; further: potency means the concentration at half of the fitted maximal effect
Method in brief: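 HEK293T ER-beta-UAS-bla; 2% CS-FBS; 6 hr pre-plate, 16 hr cpd at 37C/5% CO2; LiveBLAzer read first, then CellTiter-Glo 30 min RT, luminescence.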

[2] = target: Androgen receptor (Homo sapiens) (UniProt P10275); assay: qHTS assay to identify small molecule agonists of the androgen receptor (AR) signaling pathway in the presence of an antagonist (AID 1259381; calls by dose curve; further: nearly all actives have a fitted effect of over 15% in size)
Method in brief: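 MDA-kb2 cells, 3,000/well, rested 5hr at 37C/0% CO2 → nilutamide 3.0uM final or buffer → compounds, 15 conc. → 16hr at 37C → ONE-Glo, 30min RT → luminescence.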

[3] = qHTS assay to identify small molecule antagonists of the estrogen receptor beta (ER-beta) signaling pathway - cell viability counter screen (AID 1259382); further: nearly all actives have a fitted effect of over 55% in size; further: potency means the concentration at half of the fitted maximal effect
Method in brief: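 Cells: ER-beta-UAS-bla HEK293T, 2,000/well, 2% CS-FBS, 6 hr settle. Cpd + E2 (1nM final), 16 hr, 37C/5% CO2. Bla FRET substrate 2 hr RT, then CellTiter-Glo 30 min RT, luminescence.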

[4] = target: Estrogen receptor (Homo sapiens) (UniProt P03372); assay: qHTS assay to identify small molecule agonists of the estrogen receptor alpha (ER-alpha) signaling pathway in the presence of an antagonist (AID 1259383; calls by dose curve; further: top concentration of the series differs between compounds; nearly all actives have a fitted effect of over 15% in size)
Method in brief: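 VM7Luc4E2, endog. ER-alpha + 4×ERE-luc; charcoal-stripped FBS, phenol red-free, 5 d; 24hr plating; +10.0nM ICI-182,780 (final); cpds 15 conc, 22hr, 37C/5% CO2; ONE-Glo luminescence.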

[5] = qHTS assay to identify small molecule agonists or antagonists of the thyroid stimulating hormone receptor (TSHR) signaling pathway - wild type cell line counter screen (AID 1259384; calls by dose curve)
Method in brief: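 Wild-type Hek293 cells, 800/well, 18 h at 37C, then compound with Ro20-1724 for 30 min RT. cAMP by HTRF (cAMP-d2/anti-cAMP cryptate), 1 h RT, fluorescence read. 15 concentrations, triplicates.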

[6] = target: Thyrotropin receptor (Homo sapiens) (UniProt P16473); assay: qHTS assay to identify small molecule antagonists of the thyroid stimulating hormone receptor (TSHR) signaling pathway (AID 1259385; calls by dose curve; further: nearly all actives have a fitted effect of over 20% in size; further: potency means the concentration at half of the fitted maximal effect)
Method in brief: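 TSHR-HEK293 cells (800/well) plated 18 h, then compounds with Ro20-1724 and TSH at 1.5 ng/mL final, 30 min at room temperature. cAMP quantified by HTRF (cAMP-d2/anti-cAMP-cryptate, 1 h); 15 concentrations in triplicate.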

[7] = qHTS assay to identify small molecule agonists of the estrogen receptor alpha (ER-alpha) signaling pathway in the presence of an antagonist - cell viability counter screen (AID 1259386);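 further: cells exposed to compounds for 22 h at 37 °C before the viability read; nearly all actives have a fitted effect of over 30% in size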; further: potency means the concentration at half of the fitted maximal effect
Method in brief: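 VM7Luc4E2, stripped-serum pre-culture 5 d; 24hr plating; +ICI-182,780 10.0nM final; cpds 15 conc, 22hr, 37C/5% CO2; CellTiter-Fluor added at 21hr, fluorescence 1hr later.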

[8] = target: Progesterone receptor (Homo sapiens) (UniProt P06401); assay: qHTS assay to identify small molecule agonists of the progesterone receptor (PR) signaling pathway (AID 1346784; calls by dose curve; further: nearly all actives have a fitted effect of over 30% in size)
Method in brief: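 The screen uses PR-UAS-bla HEK 293T cells in charcoal-stripped serum (2%). Compounds are applied for 16 hr at 37C after a 6 hr pre-incubation, and reporter activity is detected with a FRET beta-lactamase substrate after 2 hr at room temperature.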

[9] = target: Progesterone receptor (Homo sapiens) (UniProt P06401); assay: qHTS assay to identify small molecule antagonists of the progesterone receptor (PR) signaling pathway (AID 1346795; active means well fitted inhibition curve with a large enough effect in the signal ratio in the repeat runs, not every such curve was filed as active; the % refers to the signal ratio; further: potency means the concentration at half of the fitted maximal effect)
Method in brief: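 After 6 hr plating at 37C in 2% stripped-serum medium, PR-UAS-bla HEK293T cells got compounds, then 1 nM R5020. Sixteen hours later, LiveBLAzer substrate was applied for 2 hr at room temperature and fluorescence was recorded.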

[10] = qHTS assay to identify small molecule antagonists of the progesterone receptor (PR) signaling pathway - cell viability counter screen (AID 1346798); further: series mostly up to about 92 µM; nearly all actives have a fitted effect of over 50% in size
Method in brief: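 Viability was determined by ATP-based luminescence (CellTiter-Glo) in PR-UAS-bla HEK293T cells cultured in 2% charcoal-stripped serum and incubated 16 hr with compounds under R5020 stimulation.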

[11] = qHTS assay to identify small molecule agonists of the progesterone receptor (PR) signaling pathway - cell viability counter screen (AID 1346799; calls by dose curve; further: nearly all actives have a fitted effect of over 45% in size)
Method in brief: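 Viability was scored by ATP luminescence (CellTiter-Glo, 30 min, room temperature) in the same wells used for the reporter readout, after 16 hr compound exposure of PR-UAS-bla HEK293T cells.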

[12] = qHTS assay to identify small molecule agonists of the TGF-beta/Smad signaling pathway - cell viability counter screen (AID 1346829); further: top concentration of the series differs between compounds; nearly all actives have a fitted effect of over 45% in size
Method in brief: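 Cytotoxicity counter screen: CellTiter-Glo luminescence (30 min, room temperature) measured in the SBE-bla HEK 293T reporter wells after 5 hr compound treatment at 37 C and the 2 hr substrate step.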

[13] = qHTS assay to identify small molecule agonists of the TGF-beta/Smad signaling pathway (AID 1346859; active means well fitted activation curve with a large enough effect in the signal ratio in the repeat runs, not every such curve was filed as active; the % refers to the signal ratio; further: series mostly up to about 77 µM)
Method in brief: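 Dual-wavelength fluorescence (460/530 nm emission) quantified beta-lactamase expression under the Smad binding element in HEK 293T cells following 5 hr compound treatment at 37 C.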

[14] = target: Thyrotropin-releasing hormone receptor (Homo sapiens) (UniProt P34981); assay: qHTS assay to identify small molecule antagonists of the thyrotropin-releasing hormone receptor (TRHR) signaling pathway (AID 1346877; active means well fitted inhibition curve with a large enough effect in the repeat runs, not every such curve was filed as active; further: series mostly up to about 51 µM)
Method in brief: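 Intracellular calcium fluorescence, read kinetically every second over 3 min, reports TRH-evoked signalling in HEK293 cells carrying TRHR. Test compounds were added 5 min ahead of a 1 nM TRH challenge.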

[15] = target: Thyrotropin-releasing hormone receptor (Homo sapiens) (UniProt P34981); assay: qHTS assay to identify small molecule agonists of the thyrotropin-releasing hormone receptor (TRHR) signaling pathway (AID 1346891; calls by dose curve;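 further: HEK293 cells expressing TRHR with calcium dye readout; series mostly up to about 58 µM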)
Method in brief: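 Kinetic fluorescence (3 min, 1 s intervals) reported intracellular calcium after compound transfer onto TRHR-Hek293 cells pre-loaded with dye for 2 h at 37 °C.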

[16] = Human pregnane X receptor (PXR) small molecule agonists, qHTS cell viability counter screen (AID 1346977); further: nearly all actives have a fitted effect of over 50% in size; further: potency means the concentration at half of the fitted maximal effect
Method in brief: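 HepG2 cells stably carrying the PXR-Luc reporter are cultured with 5% charcoal-stripped FBS and treated with compounds for 24hr. CellTiter-Fluor is added at 23hr and fluorescence is read after 1hr.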

[17] = qHTS assay to identify small molecule agonists of the androgen receptor (AR) signaling pathway in the presence of an antagonist - cell viability counter screen (AID 1259379); further: nearly all actives have a fitted effect of over 25% in size; further: potency means the concentration at half of the fitted maximal effect
Method in brief: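 Cells: MDA-kb2 (MMTV-luc, AR and GR elements), 3,000/well, 5 hr settle. Added: nilutamide 3.0uM final, then compounds (15 conc.). Incubation: 16 hr, 37C, no CO2. Read-out: CellTiter-Fluor, 1 hr, fluorescence.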

[18] = qHTS assay to identify small molecule antagonists of the TGF-beta/Smad signaling pathway - cell viability counter screen (AID 1346824); further: nearly all actives have a fitted effect of over 50% in size
Method in brief: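 SBE-bla HEK 293T cells, incubated overnight, then compound plus 0.25 ng/mL TGF-beta1 (stock added) for 5 hr at 37 C. Viability was read in the same wells by CellTiter-Glo luminescence after 30 min at room temperature.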

Sequence of Progesterone receptor (Homo sapiens) (P06401 whole entry, looked up): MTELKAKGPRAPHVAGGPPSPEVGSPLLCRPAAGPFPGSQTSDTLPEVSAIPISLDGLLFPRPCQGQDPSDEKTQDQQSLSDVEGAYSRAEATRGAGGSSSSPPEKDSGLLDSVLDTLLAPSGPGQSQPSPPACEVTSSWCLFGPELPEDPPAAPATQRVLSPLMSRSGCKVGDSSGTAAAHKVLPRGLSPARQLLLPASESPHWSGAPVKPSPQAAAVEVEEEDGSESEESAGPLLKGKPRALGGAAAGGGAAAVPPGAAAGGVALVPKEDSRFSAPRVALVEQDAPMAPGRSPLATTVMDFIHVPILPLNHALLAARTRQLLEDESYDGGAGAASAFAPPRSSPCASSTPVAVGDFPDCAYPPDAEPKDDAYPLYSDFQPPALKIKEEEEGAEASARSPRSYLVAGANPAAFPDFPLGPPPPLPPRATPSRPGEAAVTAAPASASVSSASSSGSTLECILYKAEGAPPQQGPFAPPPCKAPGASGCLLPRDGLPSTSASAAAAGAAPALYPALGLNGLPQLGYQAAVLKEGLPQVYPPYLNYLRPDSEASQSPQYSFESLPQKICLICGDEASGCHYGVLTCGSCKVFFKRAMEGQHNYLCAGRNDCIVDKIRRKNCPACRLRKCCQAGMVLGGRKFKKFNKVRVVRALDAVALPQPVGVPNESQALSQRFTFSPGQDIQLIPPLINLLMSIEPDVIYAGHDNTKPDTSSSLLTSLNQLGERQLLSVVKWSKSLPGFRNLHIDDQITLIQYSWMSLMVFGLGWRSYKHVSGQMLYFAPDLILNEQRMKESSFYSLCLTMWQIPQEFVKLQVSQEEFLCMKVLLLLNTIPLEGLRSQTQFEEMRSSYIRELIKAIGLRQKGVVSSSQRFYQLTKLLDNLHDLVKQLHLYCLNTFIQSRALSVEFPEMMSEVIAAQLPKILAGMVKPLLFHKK
Sequence of Thyrotropin-releasing hormone receptor (Homo sapiens) (P34981 whole entry, looked up): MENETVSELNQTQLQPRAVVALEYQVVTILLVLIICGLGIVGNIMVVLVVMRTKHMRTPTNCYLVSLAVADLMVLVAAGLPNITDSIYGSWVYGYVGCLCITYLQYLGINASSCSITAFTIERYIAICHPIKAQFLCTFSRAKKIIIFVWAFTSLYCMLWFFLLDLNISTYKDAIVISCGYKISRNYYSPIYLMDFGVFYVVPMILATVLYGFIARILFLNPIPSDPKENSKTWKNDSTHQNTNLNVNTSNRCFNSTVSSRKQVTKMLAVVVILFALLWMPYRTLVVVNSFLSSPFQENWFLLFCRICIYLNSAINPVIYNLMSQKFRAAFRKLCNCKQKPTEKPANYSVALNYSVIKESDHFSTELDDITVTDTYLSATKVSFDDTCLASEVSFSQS
Sequence of Thyrotropin receptor (Homo sapiens) (P16473 whole entry, looked up): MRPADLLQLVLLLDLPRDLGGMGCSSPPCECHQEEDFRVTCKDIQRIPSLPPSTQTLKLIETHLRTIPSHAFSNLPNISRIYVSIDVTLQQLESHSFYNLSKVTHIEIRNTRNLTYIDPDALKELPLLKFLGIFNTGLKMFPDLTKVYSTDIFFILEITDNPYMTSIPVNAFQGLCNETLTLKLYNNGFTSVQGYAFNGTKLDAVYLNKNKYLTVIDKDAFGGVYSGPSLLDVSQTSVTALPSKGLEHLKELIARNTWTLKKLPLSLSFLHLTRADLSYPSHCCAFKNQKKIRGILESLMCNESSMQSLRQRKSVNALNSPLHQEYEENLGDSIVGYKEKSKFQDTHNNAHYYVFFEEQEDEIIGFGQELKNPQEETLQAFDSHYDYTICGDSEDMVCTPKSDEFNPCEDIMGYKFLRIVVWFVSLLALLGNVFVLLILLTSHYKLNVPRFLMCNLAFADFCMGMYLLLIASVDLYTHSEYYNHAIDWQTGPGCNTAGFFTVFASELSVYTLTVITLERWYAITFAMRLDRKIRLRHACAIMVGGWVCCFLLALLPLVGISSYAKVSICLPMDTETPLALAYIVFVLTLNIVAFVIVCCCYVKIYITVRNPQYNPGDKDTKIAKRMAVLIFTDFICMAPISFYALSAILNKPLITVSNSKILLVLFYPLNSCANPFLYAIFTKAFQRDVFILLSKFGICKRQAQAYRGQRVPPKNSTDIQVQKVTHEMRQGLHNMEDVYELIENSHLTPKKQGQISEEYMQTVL
Sequence of Estrogen receptor (Homo sapiens) (P03372 whole entry, looked up): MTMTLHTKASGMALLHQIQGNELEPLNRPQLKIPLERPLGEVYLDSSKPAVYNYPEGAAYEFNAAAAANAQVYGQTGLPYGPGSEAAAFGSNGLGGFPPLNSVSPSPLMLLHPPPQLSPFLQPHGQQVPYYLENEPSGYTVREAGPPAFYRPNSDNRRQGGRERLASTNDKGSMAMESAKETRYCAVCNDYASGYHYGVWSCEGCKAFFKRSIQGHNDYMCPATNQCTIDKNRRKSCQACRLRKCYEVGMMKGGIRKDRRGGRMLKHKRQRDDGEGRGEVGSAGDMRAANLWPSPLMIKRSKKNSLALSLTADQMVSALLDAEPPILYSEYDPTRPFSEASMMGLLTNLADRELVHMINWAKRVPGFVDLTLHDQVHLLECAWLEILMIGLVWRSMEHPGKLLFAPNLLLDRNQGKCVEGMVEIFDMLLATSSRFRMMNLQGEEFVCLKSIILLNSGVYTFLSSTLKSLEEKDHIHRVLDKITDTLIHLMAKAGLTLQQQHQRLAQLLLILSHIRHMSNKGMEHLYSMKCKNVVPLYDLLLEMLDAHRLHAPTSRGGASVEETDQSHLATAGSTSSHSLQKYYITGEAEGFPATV
Sequence of Androgen receptor (Homo sapiens) (P10275 whole entry, looked up): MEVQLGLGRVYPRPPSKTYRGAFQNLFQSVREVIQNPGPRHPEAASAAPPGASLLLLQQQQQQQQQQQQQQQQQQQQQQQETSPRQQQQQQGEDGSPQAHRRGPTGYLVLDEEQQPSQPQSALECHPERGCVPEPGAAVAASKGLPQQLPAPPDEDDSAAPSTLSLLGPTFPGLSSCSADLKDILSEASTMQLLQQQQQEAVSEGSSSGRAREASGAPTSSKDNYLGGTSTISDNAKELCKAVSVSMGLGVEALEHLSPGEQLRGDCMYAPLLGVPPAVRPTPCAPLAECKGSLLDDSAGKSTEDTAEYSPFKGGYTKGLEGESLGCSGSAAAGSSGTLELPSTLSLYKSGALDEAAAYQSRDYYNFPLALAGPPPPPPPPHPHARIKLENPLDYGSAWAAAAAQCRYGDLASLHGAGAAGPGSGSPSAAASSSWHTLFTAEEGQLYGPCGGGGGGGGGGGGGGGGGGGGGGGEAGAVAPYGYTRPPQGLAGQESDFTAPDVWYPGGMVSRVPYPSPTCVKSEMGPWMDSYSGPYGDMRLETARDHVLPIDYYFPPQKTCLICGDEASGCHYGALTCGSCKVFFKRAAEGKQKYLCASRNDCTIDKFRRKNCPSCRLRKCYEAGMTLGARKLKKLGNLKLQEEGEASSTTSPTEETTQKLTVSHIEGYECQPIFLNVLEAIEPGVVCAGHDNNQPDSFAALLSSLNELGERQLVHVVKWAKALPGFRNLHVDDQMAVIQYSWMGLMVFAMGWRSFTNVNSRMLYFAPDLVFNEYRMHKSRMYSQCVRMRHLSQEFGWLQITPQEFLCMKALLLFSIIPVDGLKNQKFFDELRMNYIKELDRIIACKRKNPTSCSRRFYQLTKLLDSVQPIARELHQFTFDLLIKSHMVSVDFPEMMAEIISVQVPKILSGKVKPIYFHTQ

Compound | Potency [1] | Potency [2] | Potency [3] | Potency [4] | outcome [5] | Potency [6] | Potency [7] | outcome [8] | Potency [9] | Potency [10] | Potency [11] | Potency [12] | Potency [13] | Potency [14] | Potency [15] | Potency [16] | Potency [17] | Potency [18]
Cn1cccc1 | inactive | inactive | inactive | inactive | inactive | inactive | inactive | inactive | inactive | inactive | inactive | inactive | inactive | inactive | inactive | inactive |  | 
CCCCCCCC/C=C\CCCCCCCC(=O)NCc1ccc(O)c(OC)c1 |  |  | inactive |  |  |  | inactive | inactive |  |  |  |  | inactive |  |  | inactive | inactive | 
CN(C)c1ccc(N=NS(=O)(=O)O)cc1 |  |  |  |  |  |  | 38.6 µM (active) | inactive |  |  |  |  | inactive | inactive | inactive | 20.4 µM (active) | 16.2 µM (active) | inactive
O=C(c1ccccc1)c1cc(Cl)ccc1O |  |  |  | inactive |  |  | inactive |  |  |  |  | inactive | inactive | inactive | inactive | inactive | inactive | inactive
CC(O)C#CC(C)O (stereo unspecified) |  |  |  | inactive | inactive |  |  |  | inactive | inactive |  |  | inactive | inactive | inactive |  | inactive | 
S=P(N1CC1)(N1CC1)N1CC1 | inactive |  | inactive |  | inactive |  | inactive | inactive |  |  |  |  | inactive | inactive | inactive | inactive |  | 
CN(C)CCCN1c2ccccc2Sc2ccc(C(F)(F)F)cc21 | 18.8 µM (active) |  | 18.8 µM (active) |  | inactive | 29.8 µM (active) | inactive | inactive |  |  | inactive | inactive |  |  |  |  |  | inactive
Cc1ccc(N)cc1O |  |  |  |  | inactive |  |  |  |  |  |  | inactive |  | inactive | inactive |  |  | 
CCC1(c2cnc[nH]2)Cc2ccccc2C1 |  |  | inactive |  |  |  | inactive |  |  | inactive | inactive | inactive | inactive | inactive | inactive | inactive |  | inactive
CCO[Si](CCCSSSSCCC[Si](OCC)(OCC)OCC)(OCC)OCC | 61.2 µM (active) |  | 54.5 µM (active) | inactive |  |  | inactive | inactive | inactive | inactive |  | inactive |  | inactive | inactive | inactive |  | inactive
Oc1c(Br)cc(Br)c2cccnc12 | 1.19 µM (active) |  |  | inactive | inactive | inactive | inactive |  | 2.66 µM (active) |  | inactive | inactive | inactive |  |  |  |  | inactive
